Measured values: the supplement of paper PMC6555819

Key:
Assay in all cases: PBM binding z-score (relative to random genomic background probes); higher = stronger binding; sequences stand for … in GC…GCGATTGACAGCGTAGAATGAAGG
[1] = tested on: PPARg:RXRa DBDmut IVT, anti-RXR (DBD mutation: RXRa K156A/R161A, NR concentration 270 nM, RXRa partner concentration 90 nM)
In short: (§1)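 Custom Agilent 4×180K protein-binding microarrays carried double-stranded probes, each with a 34-nt variable region. These regions held direct-repeat seeds, single-nucleotide variants, half-site ablations and random human genomic background sequences. Ligand-free nuclear receptor dimers were incubated on the arrays for 1 h, antibodies against each partner (one per run) detected binding, and scanned fluorescence was regression-normalized. Binding z-scores take the random background probes as reference.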

[2] = tested on: PPARg:RXRa IVT, anti-PPARg (NR concentration 270 nM, RXRa partner concentration 90 nM)
In short: as §1

[3] = tested on: PPARg DBDmut:RXRa IVT, anti-PPARg (DBD mutation: PPARg1 K132A/R137A, NR concentration 270 nM, RXRa partner concentration 90 nM)
In short: as §1

[4] = tested on: PPARg DBDmut IVT, anti-PPARg (DBD mutation: PPARg1 K132A/R137A, NR concentration 270 nM)
In short: as §1

[5] = tested on: PPARg homodimer (NR concentration 180 nM)
In short: as §1

[6] = tested on: PXR:RXRa (NR concentration 270 nM, RXRa partner concentration 90 nM)
In short: as §1

[7] = tested on: PXR homodimer (NR concentration 270 nM)
In short: as §1

[8] = tested on: RARa:RXR (NR concentration 270 nM, RXRa partner concentration 90 nM)
In short: as §1

[9] = tested on: RARa homodimer (NR concentration 270 nM)
In short: as §1

[10] = tested on: RARb:RXRa (NR concentration 270 nM, RXRa partner concentration 90 nM)
In short: as §1

[11] = tested on: RARb homodimer (NR concentration 270 nM)
In short: as §1

[12] = tested on: RARg:RXRa (NR concentration 270 nM, RXRa partner concentration 90 nM)
In short: as §1

[13] = tested on: RARg homodimer (NR concentration 270 nM)
In short: as §1

[14] = tested on: RXRa DBDmut IVT, anti-RXR (DBD mutation: RXRa K156A/R161A, NR concentration 90 nM)
In short: as §1

[15] = tested on: RXRa homodimer (NR concentration 180 nM)
In short: as §1

[16] = tested on: THRa:RXRa (NR concentration 90 nM, RXRa partner concentration 90 nM)
In short: as §1

[17] = tested on: THRa homodimer (NR concentration 90 nM)
In short: as §1

[18] = tested on: VDR homodimer (NR concentration 270 nM)
In short: as §1

| Sequence | PBM binding z-score [1] | PBM binding z-score [2] | PBM binding z-score [3] | PBM binding z-score [4] | PBM binding z-score [5] | PBM binding z-score [6] | PBM binding z-score [7] | PBM binding z-score [8] | PBM binding z-score [9] | PBM binding z-score [10] | PBM binding z-score [11] | PBM binding z-score [12] | PBM binding z-score [13] | PBM binding z-score [14] | PBM binding z-score [15] | PBM binding z-score [16] | PBM binding z-score [17] | PBM binding z-score [18] |
| --- | --- | --- | --- | --- | --- | --- | --- | --- | --- | --- | --- | --- | --- | --- | --- | --- | --- | --- |
| GATGCAGGGTCAGCTAGAGGCCAGAGTATGGAAA | 0.505 | 1.63 | -0.437 | -1.46 | 2.73 | 3.3 | -0.237 | 4.56 | 0.285 | 4.1 | 3.34 | 6.65 | 5.08 | 1.24 | 4.39 | 2.95 | 0.228 | 0.522 |
| GCGACTGGGGCATAGCAGGTTACCATAAGGTTGG | 3.87 | 2.96 | -0.728 | -0.706 | -0.174 | 0.0194 | -0.519 | 0.4 | -0.975 | 0.81 | 1.04 | 0.402 | 0.629 | -0.432 | 0.456 | 2.44 | -0.122 | -0.335 |
| ATAGACAGGTGATGAAGGTAACTCAGGCTATCAT | -0.221 | 0.67 | 1.3 | 0.102 | 0.341 | -0.261 | 0.251 | -0.0358 | 0.641 | 0.316 | 0.392 | 0.0804 | 0.356 | -0.779 | 0.265 | 0.901 | 0.156 | -0.14 |
| ATCGAACGGTCGAAGGTGAGTATACCCACCCGAA | -0.97 | 0.443 | 0.226 | -0.543 | -0.177 | -0.254 | -0.523 | 0.0689 | -0.549 | 1.05 | 0.62 | 0.884 | 0.957 | -1.05 | 0.717 | -0.016 | -0.481 | -0.147 |
| TGAATGAGGTTATAAGATCAGAGAACGTTGCAAA | 0.837 | 1.71 | 0.635 | 0.498 | 0.196 | 0.687 | -0.71 | 1.18 | -0.143 | 0.975 | -0.136 | 1.39 | 0.985 | 0.35 | 1.74 | 1.55 | -0.514 | 0.234 |
| CGTCCAAGGTCATAGGAGGTCAGTGGAGACAGAT | 3.31 | 4.65 | 1.06 | -0.0581 | 7.55 | 6.94 | 6.61 | 5.94 | 4.42 | 5.39 | 5.3 | 6.84 | 6.98 | 4.09 | 6.82 | 5.36 | 3.57 | 4.82 |
| GCTTACGGGTCAAAGGTTTTAGCATGAATAGAAT | 4.96 | 5.14 | 1.91 | 1.07 | 3.2 | 4.06 | 0.129 | 5.58 | 0.298 | 3.98 | 2.53 | 4.83 | 4.15 | 2.2 | 6.49 | 2.76 | -0.137 | 1.41 |
